The text below walks through data of ChEMBL document CHEMBL1157539, “Thousands of chemical starting points for antimalarial lead identification” (Nature, 2010).

In general, Inhibition refers to how much of the control response was suppressed.

Assay type in all cases: functional
Test [1] relates to Plasmodium falciparum. Briefly: GSK_TCMDC: Inhibition of Plasmodium falciparum 3D7 in whole red blood cells, using parasite LDH activity as an index of growth. Test compounds present at 2uM.
Test [2] deals with Plasmodium falciparum. The test is described as follows: GSK_TCMDC: Inhibition of Plasmodium falciparum Dd2 in whole red blood cells, using parasite LDH activity as an index of growth. Test compounds present at 2uM.
Another test has as its system HepG2. Briefly: GSK_TCMDC: Percent inhibition of human HepG2 cell line. Test compounds present at 10uM.

`Cc1cc(C)c(O)c(-c2cc(C(=O)Nc3ccc(S(=O)(=O)N4CC(C)OC(C)C4)cc3)[nH]n2)c1` (stereo not given): the Inhibition in the test with Plasmodium falciparum [1] was determined as 95%; in the test with Plasmodium falciparum [2], 16%; with HepG2, 31%.
The like results for `COc1ccc(-c2ccc(NC(=O)c3ccc(C#N)cc3)cc2)cc1CN1CCNCC1.O=C(O)C(F)(F)F` were, in that order, 96%, 42% and 23%.
On the same counts, the results for `Nc1ccn([C@@H]2O[C@H](COC(c3ccccc3)(c3ccccc3)c3ccccc3)[C@@H](O)[C@@H]2O)c(=O)n1` are 93%, 2% and 26%.
The like results for `COc1ccc2nccc([C@@H](O)CN3CCC(NC(=O)C(c4cc5ccccc5o4)N4CCN(c5ccccc5)CC4)CC3)c2c1` (stereo not given in full) were, in that order, 99%, 99% and 19%.
In the case of `Cc1ccc2nc(-c3ccc(C(=O)NC4CCN(Cc5ccccc5)CC4)cc3)[nH]c2c1C`, the Inhibition is reported as 100% with Plasmodium falciparum [1], 46% in the test on Plasmodium falciparum [2] and 22% in the test with HepG2.
On the same counts, the results for `Cc1[nH]cnc1CSCCN/C(=N\C#N)NCCCCCCCCN/C(=N/C#N)NCCSCc1nc[nH]c1C` are 81%, 48% and 1%.
`Cc1cc(-c2ccc(NC(=O)N3CCc4cc(Cl)c(N5CCN(C)CC5)cc43)cc2)ccc1C#N`: the Inhibition in the test with Plasmodium falciparum [1] came to 100%; with Plasmodium falciparum [2], 83%; with HepG2, 100%.
For the compound `O=S(=O)(c1csc2ccccc12)N(CCC(O)(C(F)(F)F)C(F)(F)F)Cc1cccc(O)c1`, the Inhibition is 100% in the test with Plasmodium falciparum [1], 100% in the test on Plasmodium falciparum [2] and 0% in the test with HepG2.
For the compound `CC(C)(C)OC(=O)NCc1ccc(Nc2nnc(-c3ccc(OCC(=O)NC[C@@H]4CC[C@H]5C[C@@H]4C5(C)C)c([N+](=O)[O-])c3)o2)cc1`, the Inhibition in the test on Plasmodium falciparum [1] is on record as 94%; in the test with Plasmodium falciparum [2] it was 52%; with HepG2 it was 29%.
The like results for `COc1ccc2c(N/N=C/c3ccc([N+](=O)[O-])cc3)ccnc2c1` were, in that order, 100%, 98% and 0%.
The like results for `O=C(NC1CCCCN(Cc2ccccc2O)C1)c1cc(F)cc(F)c1.O=C(O)C(F)(F)F` (stereo not given) were, in that order, 89%, 52% and 7%.
As to `COc1ccc2nccc([C@@H](O)CN3CCC(NCc4cc5sccc5nc4C(F)(F)F)CC3)c2c1.O=C(O)C(=O)O`, the Inhibition in the test with Plasmodium falciparum [1] was determined as 89%; in the test on Plasmodium falciparum [2], 67%; with HepG2, 22%.
As for `O=C(NCc1ccc(Cl)c(Cl)c1)c1ccc(-c2nc3ccc(Cl)cc3[nH]2)cc1`, the results for the Inhibition with Plasmodium falciparum [1], with Plasmodium falciparum [2] and in the test with HepG2 were 96%, 22% and 20%, respectively.
The like results for `COc1ccccc1CNc1ccnc(N2CC(Oc3ccc(F)cc3)C2)n1` were, in that order, 97%, 95% and 2%.
On the same counts, the results for `O=C(N/C=N/c1cc([N+](=O)[O-])c(-c2cccnc2)n1-c1ccc(O)cc1)c1ccccc1` are 100%, 62% and 17%.
The like results for `N#Cc1ccc(CN2CCCN(Cc3cccc(NC(=O)c4cc5ccccc5s4)c3)CC2)cc1.O=C(O)C(F)(F)F` were, in that order, 97%, 36% and 31%.
Turning to `Cc1ccc(F)c(OCC2CCN(c3ccc(C(=O)NC4CC4)cn3)CC2)c1`, the Inhibition in the test with Plasmodium falciparum [1] worked out at 94%; with Plasmodium falciparum [2], 95%; in the test on HepG2, 4%.
`O=C(NC1CCCCC1)N(CCCn1ccnc1)Cc1csc(-c2ccc(CNCc3ccccc3)cc2)n1.O=C(O)C(F)(F)F`: the Inhibition was 97% in the test on Plasmodium falciparum [1], 48% in the test with Plasmodium falciparum [2] and 5% with HepG2.
On the same counts, the results for `FC(F)(F)c1ccc(/C=C/c2cncnc2Nc2ccc3[nH]c(Cc4ccccc4)nc3c2)cc1` are 100%, 100% and 21%.
The like results for `COc1cccc(-c2cc3nc4c(c(NCCCn5ccnc5)n3n2)CCCC4)c1` were, in that order, 100%, 66% and 10%.
On the same counts, the results for `COc1cc(NC(=O)c2cc3c(C)nn(-c4cccc(C(F)(F)F)c4)c3s2)cc(OC)c1OC` are 100%, 50% and 0%.
Consider `Cl.O=C(Nc1ccc(Cl)c(Cl)c1)N1CCc2ccc(OCCCN3CCCCC3)cc2CC1`, for which the figures for the Inhibition with Plasmodium falciparum [1], in the test on Plasmodium falciparum [2] and in the test with HepG2 were 92%, 0% and 27%, respectively.
The like results for `COc1ccc2c(=NN=Cc3cccc(C)n3)cc(-c3ccccc3)[nH]c2c1` were, in that order, 97%, 25% and 0%.
The like results for `Cn1c(=O)c2nc(-c3ccc(Cl)cc3)nnc2n(CCCC#N)c1=O` were, in that order, 99%, 98% and 6%.
With `CNC(=O)c1cnc(Nc2ccc(N3CCOCC3)cc2)nc1Nc1cccc(O)c1.O=C(O)C(F)(F)F`, the Inhibition in the test with Plasmodium falciparum [1] worked out at 90%; in the test with Plasmodium falciparum [2], 78%; in the test on HepG2, 23%.
On the same counts, the results for `Cc1cc(C)c2oc(-c3cccc(NC(=O)c4ccc([N+](=O)[O-])o4)c3C)nc2c1` are 90%, 67% and 0%.
The like results for `FC(F)(F)c1ccc(CSc2ccc3nnc(-c4ccccn4)n3n2)cc1` were, in that order, 95%, 54% and 0%.
On the same counts, the results for `COC(=O)C(=O)c1c(-c2ccccc2)c(-c2ccc(OC)c(OC)c2)c2c3cc(OC)c(OC)cc3ccn12` are 97%, 89% and 2%.
`COc1ccc(-c2nc(NC(=O)CS(=O)(=O)c3ccc(OC)cc3)sc2C)cc1`: the Inhibition in the test on Plasmodium falciparum [1] came out at 95%; with Plasmodium falciparum [2] it was 89%; in the test with HepG2, 6%.
On the same counts, the results for `O=C(N[C@@H](Cc1ccccc1)CN1CCC(Oc2ccc(F)cc2)CC1)c1ccc(OCCCN2CCCCC2)cc1.O=C(O)C(F)(F)F` are 100%, 92% and 38%.
`COc1ccc2c(=NN=Cc3ccccc3)cc(C)[nH]c2c1`: the figures for the Inhibition with Plasmodium falciparum [1], in the test with Plasmodium falciparum [2] and in the test with HepG2 were 100%, 49% and 0%, respectively.
With `COc1ccc(CNC2Cc3ccccc3C2)cc1-c1ccc(S(=O)(=O)NCc2ccccc2)s1.O=C(O)C(F)(F)F`, the results for the Inhibition in the test with Plasmodium falciparum [1], in the test with Plasmodium falciparum [2] and in the test on HepG2 were 97%, 25% and 22%, respectively.
The like results for `O=C(/C=C/c1ccc(Cl)c(Cl)c1)NCCCCCN1CCCN(C(=O)Nc2ccc(OC(F)F)cc2)CC1` were, in that order, 99%, 0% and 39%.
On to `Cn1nc(-c2cccc(CNCCc3cccs3)c2)c2cnc(NC3CCCC3)nc21`, for which the results for the Inhibition with Plasmodium falciparum [1], with Plasmodium falciparum [2] and in the test with HepG2 were 97%, 0% and 8%, respectively.
On to `O=C(Nc1cccc(F)c1)NC1CCN(c2ccnc3cc(Cl)ccc23)C1.O=C(O)C(F)(F)F` (stereo not given), for which the results for the Inhibition in the test with Plasmodium falciparum [1], in the test with Plasmodium falciparum [2] and in the test with HepG2 were 100%, 64% and 13%, respectively.
On the same counts, the results for `CC1CN(Cc2ccc(-c3cccc(-c4nc5cc(F)ccc5[nH]4)c3)cc2)CC(C)O1.O=C(O)C(F)(F)F` (stereo not given) are 93%, 20% and 28%.
Turning to `Cc1ccccc1C(=O)Nc1cccc(-c2nc3ncccn3c2C)c1`, the Inhibition with Plasmodium falciparum [1] turned out to be 94%; in the test on Plasmodium falciparum [2] it was 94%; in the test with HepG2, 0%.
Consider `CC(Cc1ccc(C(=O)Nc2ccc(CC(C)NCCc3cccc(Cl)c3)cc2)cc1)NCCc1ccc(C(F)(F)F)cc1` (stereo not given), for which the Inhibition is reported as 100% in the test with Plasmodium falciparum [1], 88% in the test with Plasmodium falciparum [2] and 98% in the test on HepG2.
As for `N#Cc1ccccc1C(=O)N(Cc1cncn1Cc1cccc(F)c1)CC1CC1`, the Inhibition in the test with Plasmodium falciparum [1] was determined as 100%; in the test on Plasmodium falciparum [2] it was 92%; with HepG2 it was 0%.
The like results for `CN1CCN(c2nc(NCCc3ccc(O)cc3)nc(NCc3ccccc3-c3ccc(C(F)(F)F)cc3)n2)CC1` were, in that order, 90%, 82% and 35%.
On the same counts, the results for `Cc1cc(CN2CC[C@H](NC(=O)c3ccc(Cl)c(Cl)c3)C2)ccc1OC1CCN(C)C1.O=C(O)C(F)(F)F` (stereo not given in full) are 100%, 24% and 71%.
With `COc1cc(Nc2nccc(-c3c(-c4cccc(NC(=O)c5c(F)cccc5F)c4)nn4ncccc34)n2)cc(OC)c1OC`, the Inhibition in the test with Plasmodium falciparum [1] is 98%; with Plasmodium falciparum [2] it was 97%; in the test with HepG2, 96%.
On the same counts, the results for `COc1ccc(CNC2CCN(C)CC2)cc1-c1ccc(S(=O)(=O)NC2CCC2)c(C)c1.O=C(O)C(F)(F)F` are 100%, 96% and 24%.
Consider `O=[N+]([O-])c1cccc(Nc2nccc(-c3cnn4ncccc34)n2)c1`, for which the Inhibition turned out to be 87% in the test with Plasmodium falciparum [1], 74% in the test with Plasmodium falciparum [2] and 33% in the test on HepG2.
The like results for `O=C(Nc1cccc(F)c1)N(Cc1ccc(-c2cccc(CN3CCNCC3)c2)cc1)C1CCN(Cc2ccccc2)CC1.O=C(O)C(F)(F)F` were, in that order, 97%, 54% and 13%.
On the same counts, the results for `Cc1nc(C)c(CC(=O)Nc2ccc(-c3ccc(-c4nc5cc(C(F)(F)F)ccc5[nH]4)s3)cc2)s1` are 90%, 29% and 57%.
The like results for `CC(C)Sc1nc(-c2ccccc2)nc2c1COC(C)(C)C2` were, in that order, 98%, 41% and 2%.
On to `COc1ccc(/C=C/C(=O)Nc2ccc(-c3ccncc3)cc2)cc1CCCN(C)C.O=C(O)/C=C\C(=O)O`, for which the Inhibition with Plasmodium falciparum [1] is recorded as 100%; in the test on Plasmodium falciparum [2] it was 86%; with HepG2, 3%.
The like results for `CC(C)(C)c1nn(-c2ccccc2)c2[nH]c(=O)c(CNC3CCCC3)cc12` were, in that order, 100%, 70% and 7%.
In the case of `CCN(CC)C(=O)C1CCCN(C(=O)Nc2cc(C(F)(F)F)cc(C(F)(F)F)c2)C1` (stereo not given), the Inhibition in the test with Plasmodium falciparum [1] is recorded as 86%; in the test on Plasmodium falciparum [2], 98%; in the test with HepG2, 0%.
Regarding `Cc1cc(N[C@@H](Cc2ccccc2)C(=O)NCc2cccs2)nc(NCCc2cccnc2)n1.O=C(O)C(F)(F)F`, the Inhibition came to 84% in the test with Plasmodium falciparum [1], 38% in the test on Plasmodium falciparum [2] and 10% in the test with HepG2.
On the same counts, the results for `Cc1cc(N[C@@H](CC(C)C)C(=O)NCc2cccs2)nc(Nc2ccccc2)n1.O=C(O)C(F)(F)F` are 100%, 57% and 18%.
On the same counts, the results for `Cl.N=C(N)c1cc(Cl)cc(NC(=O)Nc2cc(Cl)cc(C(=N)N)c2)c1` are 92%, 92% and 4%.
On the same counts, the results for `Cc1cc(OCc2ccncc2)cc2c1C(=O)CC(C)(C)O2` are 99%, 0% and 0%.
As to `Cc1ccc2[nH]c3c(NCCCN4CCOCC4)ncnc3c2c1`, the Inhibition was determined as 100% with Plasmodium falciparum [1], 9% in the test with Plasmodium falciparum [2] and 0% in the test with HepG2.
On the same counts, the results for `Br.CCCCCCn1c2c(c(=N)c3c1CCC3)CCC2` are 97%, 83% and 32%.
The like results for `CCCc1cc(NC2CCN(C)CC2)nc(Nc2ccc(C)cc2)n1` were, in that order, 100%, 20% and 25%.
In the case of `COc1ccc2c(C)cc(NCCCN(C)C)nc2c1.O=C(O)C(=O)O`, the Inhibition came to 95% in the test on Plasmodium falciparum [1], 19% in the test on Plasmodium falciparum [2] and 10% in the test on HepG2.
On the same counts, the results for `CC(C)c1ccc(CN2CCC(CNC(=O)c3cc(-c4cccc(C(F)(F)F)c4)cs3)C2)cc1.O=C(O)C(F)(F)F` (stereo not given) are 99%, 60% and 36%.
With `O=C(Nc1ccccc1)N(Cc1cccc(-c2ccc(CNCc3ccc4c(c3)OCO4)cc2)c1)C1CCN(Cc2ccccc2)CC1.O=C(O)C(F)(F)F`, the Inhibition in the test with Plasmodium falciparum [1] turned out to be 100%; with Plasmodium falciparum [2] it was 82%; with HepG2 it was 27%.
